About 360 (14%) of roughly 2,500 compounds were called active.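 The calls were made as follows: active = signal-lowering compounds whose fitted half-maximal concentration AC50 is no higher than ten times their top tested concentration; inconclusive = flat curve with 30 to 70% inhibition, or poor fit; inactive = flat within 30%, signal increase, or AC50 above limit.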 Not all results are given here.
assay: non-specific inhibitors of H2O2 luminol chemiluminescence – biochemical, luminescence, no ALR or DTT, cherry-pick, artefact control for ALR inhibitor project, dose response (AID 540356); settings: HRP/H2O2 luminol luminescence counterscreen; series mostly up to 10 µM

Row | SMILES | AC50
1 | Cc1cccnc1Nc1nc(-c2ccc(O)cc2O)cs1 | inactive
2 | Cc1ccc(NC2CCCN(C(=O)c3cc4ncccn4n3)C2)cc1C (stereo unspecified) | inactive
3 | C/C(=N\Nc1nc2ccccc2[nH]1)c1ccc2c(c1)OCO2 | inactive
4 | COc1ccc(-n2c(-c3ccc(OC)c(OC)c3)n[nH]c2=S)cc1 | inactive
5 | Cc1ccc(S(=O)(=O)Nc2c(C(=O)O)[nH]c3ccccc23)c(C)c1 | inactive
6 | COc1cccc(N2CCN(CC(=O)NC(C)c3ccccc3)CC2)c1 (stereo unspecified) | inactive
7 | O=C(CCn1cnc2ccccc21)N/N=C/c1ccc(O)cc1 | 9.88 µM (active)
8 | O=C(O)CCc1ccc(-c2cccs2)n1NC(=O)c1cccs1 | inactive
9 | Cc1csc(/C(=N/OC(=O)c2ccco2)C(N)=O)n1 | inactive
10 | CN(C)c1ccc(NC(=O)Nc2ccc3snnc3c2)cc1 | inactive
11 | CC1CC/C(=N/Nc2ccccc2)C(=O)N1 (stereo unspecified) | inactive
12 | C/C(=N\Nc1nc2ccccc2[nH]1)c1cccs1 | inactive
13 | COc1ccc2nc(-c3ccc(N)cc3)[nH]c2c1 | inactive
14 | Cc1occc1C(=O)NCCCCc1ccccc1 | inactive
15 | CC(=O)c1ccc(S(=O)(=O)N2CCNC(=O)C2)cc1 | inactive
16 | Nc1ccc2oc(-c3cccs3)nc2c1 | inactive
17 | CN(C)c1ccc(-c2n[nH]c(=S)n2-c2ccccc2)cc1 | inactive
18 | COC(=O)c1sccc1NC(=O)c1cc(C)on1 | inactive
19 | Cc1ccc(N2C(=O)CC(NNC(=O)c3cccc(S(=O)(=O)N4CCCC4)c3)C2=O)cc1 (stereo unspecified) | inactive
20 | COC(=O)Cc1ccc(O)c(N)c1 | inactive
21 | O=C(Nc1ccc(O)cc1)c1ccc(C(=O)c2ccccc2)o1 | inactive
22 | CC(C)(C)c1ccc(Oc2ccc(NC(=O)CCCC(=O)O)cn2)cc1 | inactive
23 | COc1cc(/C=N/Nc2ccccc2)ccc1O | inactive
24 | CCN(CC)c1ccc(/C=N/NC(=O)CC(C)C)cc1 | inactive
25 | O=C1CSC(=S)N1c1ccc(O)cc1 | inactive
26 | Nc1ccc(N2CCN(C(=O)c3ccco3)CC2)cc1 | inactive

Row | SMILES | AC50
27 | COc1cc(/C=N/NC(=O)Cn2cnc3c2c(=O)n(C)c(=O)n3C)ccc1O | inactive
28 | COc1cc(/C=N\NC(=O)c2ccc(-c3ccccc3)cc2)cc(OC)c1O | inactive
29 | CC1C(=O)NN=C1C(=O)N/N=C\c1ccc(O)cc1O (stereo unspecified) | 8.82 µM (active)
30 | Cc1cc(C(=O)NNc2ccc(F)cc2F)no1 | inactive
31 | Cn1nc(-c2ccc(Cl)cc2)c2cc(C(=O)NCCCN3CCCC3)sc21 | inactive
32 | COc1cc(-n2c(-c3ccccc3)n[nH]c2=S)c(OC)cc1Cl | inactive
33 | Cn1c(=O)c2c(nc(N/N=C/c3ccncc3)n2Cc2ccccc2)n(C)c1=O | inactive
34 | c1csc(-c2nc3ccccn3c2NC2CCCCC2)c1 | inactive
35 | O=C(NCCN1CCCc2ccccc21)C1CCC(=O)N(CCc2ccccc2)C1 (stereo unspecified) | inactive
36 | O=C(N/N=C/c1cccc(O)c1)N/N=C/c1cccc(O)c1 | inactive
37 | COc1ccc(C)cc1NC(=O)c1cc2c(CO)cnc(C)c2oc1=N | inactive
38 | O=C(CCc1ccccc1)N1CCN(c2ccc(F)cc2)CC1 | inactive
39 | COc1ccc(N2CCN(C(=O)CCNC(=O)c3ccc(C(C)(C)C)cc3)CC2)cc1 | inactive
40 | CC1(CCC(=O)N2CCCC(Nc3ccc(F)cc3)C2)CC1 (stereo unspecified) | inactive
41 | Cc1cc(S(=O)(=O)N2CCN(c3ccccc3O)CC2)c(C)s1 | inactive
42 | CC(=O)c1ccc(S(=O)(=O)Nc2cccc(S(=O)(=O)NC3=NCCC3)c2)cc1 | inactive
43 | CCCCCCCc1c(C#N)c(N)[nH]c(=S)c1C#N | inactive
44 | O=C(c1ccc2c(c1)OCO2)N1CCN(c2ccccc2)CC1 | inactive
45 | COc1ccc(NC2c3ccccc3C(=O)N2c2cccnc2)cc1Cl (stereo unspecified) | inactive
46 | O=C(O)c1ccccc1C(=O)Nc1ccc(-c2csc(-c3ccccc3)n2)cc1 | inactive
47 | CCCCCC(=O)N/N=C/c1cc(Br)c(O)c(OC)c1 | inactive
48 | Cc1c(NS(=O)(=O)c2ccccc2)cc(Cl)c(O)c1C | inactive
49 | COc1ccc(C(=O)N2CCN=C2SCc2cccnc2)c(OC)c1 | inactive
50 | CC(NC(=O)C(=O)N1CCCCC1)C(c1cccs1)N1CCN(c2ccc(F)cc2)CC1 (stereo unspecified) | inactive
51 | Nc1ccc(-c2nc3cc(N)ccc3s2)cc1 | inactive
52 | Oc1ccc(/C(Cc2ccccn2)=N\Nc2ccccc2)c(O)c1 | inactive

Row | SMILES | AC50
53 | Cc1ccc(-c2n[nH]c(=S)n2/N=C/c2c(C)[nH]n(-c3ccccc3)c2=O)cc1 | inactive
54 | NNC(=O)c1ccc(O)cc1O | inactive
55 | Cc1cccc(/C=N/n2c(-c3ccccc3)n[nH]c2=S)c1O | inactive
56 | CCN(CC)c1ccc(NC(=O)c2nc3nc(C)cc(C(F)F)n3n2)cc1 | 10.3 µM (active)
57 | CCN(CC)c1ccc(CN2CCCCCC2)cc1 | inactive
58 | N#CC1=C(N)Oc2n[nH]c(-c3cccs3)c2C1c1ccco1 (stereo unspecified) | inactive
59 | Cc1ccc(NNC(=O)c2ccno2)cc1C | 0.635 µM (active)
60 | Cc1ccn2c(NC(C)(C)C)c(-c3cccs3)nc2c1 | inactive
61 | Clc1ccc(-n2nnc(-c3nccs3)n2)cc1Cl | inactive
62 | CN(C)c1ccc(/C=N/NC(=O)CCC(=O)NCc2ccccc2)cc1 | inactive
63 | O=C(NCC(c1ccco1)N1CCc2ccccc21)c1ccccc1F (stereo unspecified) | inactive
64 | c1ccc(CNc2ncnc3sc4c(c23)CCCC4)nc1 | inactive
65 | CC(C)c1ccc(NC2CCCN(C(=O)CCCn3cncn3)C2)cc1 (stereo unspecified) | inactive
66 | Cc1nc(C)c(CC(=O)N/N=C/c2ccc(O)cc2)c(=O)[nH]1 | inactive
67 | O=C(NNc1c2ccccc2nc2ccccc12)c1ccc(O)cc1O | inactive
68 | O=C1NC(=O)/C(=C/c2cc3c(cc2Br)OCO3)S1 | inactive
69 | Nc1nc(-c2c[nH]c3ccccc23)cs1 | inactive
70 | CC(=O)N1CCN(c2ccc(NCc3ccccc3)cc2)CC1 | 8.41 µM (active)
71 | O=S(c1ccc2ccccc2c1)c1cnns1 (stereo unspecified) | inactive
72 | Cc1nc(C(F)(F)F)c(C(=O)O)cc1-c1nc(-c2ccccc2)cs1 | inactive
73 | N#CC1=C(N)n2c(s/c(=C\c3cccs3)c2=O)=C(C#N)C1c1cccs1 (stereo unspecified) | inactive
74 | CC(C(=O)NC1C=CS(=O)(=O)C1)N1C(=O)/C(=C\c2ccccc2)SC1=S (stereo unspecified) | inactive
75 | Nc1ccc2sc(N)nc2c1 | inactive
76 | O=c1oc2ccccc2cc1-c1ccc(O)cc1 | inactive
77 | CN(C)c1ccc(C(=O)Nc2nc3c(s2)CCCC3)cc1 | inactive
78 | C/C(=N\NC(=O)c1ccncc1)c1ccc(N(C)C)cc1 | inactive

Row | SMILES | AC50
79 | COc1cc(C(=O)n2nc(C)cc2C)ccc1O | inactive
80 | S=c1[nH]nc(-c2cccc3ccccc23)n1-c1cccnc1 | inactive
81 | Cc1cccc(-n2c(-c3ccoc3C)n[nH]c2=S)c1 | inactive
82 | COc1cc(C(=O)N/N=C/c2cccc(Oc3ccccc3)c2)ccc1O | inactive
83 | O=[N+]([O-])c1ccc(CSC2=NCCN2)cc1 | inactive
84 | CC(C)c1ccc(NC2CCCN(C(=O)c3cc(C(C)C)nc(N)n3)C2)cc1 (stereo unspecified) | inactive
85 | O=C(NNc1nc2cc3c(cc2s1)OCO3)c1ccccc1 | inactive
86 | COc1cc(CNc2ncc(-c3ccc(Cl)cc3)n2C)cc(OC)c1OC | inactive
87 | CN(C)c1ccc(CN(C(=O)c2ccccc2Br)C2CCS(=O)(=O)C2)cc1 (stereo unspecified) | inactive
88 | COc1ccccc1N1CCN(S(=O)(=O)c2cccc(F)c2)CC1 | inactive
89 | O=C(Nc1ccc(N2CCCCC2)cc1)c1cccnc1 | inactive
90 | Nc1nc(-c2ccc3ccccc3c2)cs1 | inactive
91 | COc1ccc(/C=N\NC(=O)CCN2CCN(c3ccccc3)CC2)cc1OC | inactive
92 | O=C1NC(=O)/C(=C\c2ccc(O)cc2O)S1 | 7.54 µM (active)
93 | COc1ccc(/C=N/NC(=O)CCn2nc(C)cc2C)cc1O | inactive
94 | Oc1cc(O)cc(/C=C/c2ccc(O)c(O)c2)c1 | 5.21 µM (active)
95 | Cc1ccc(S(=O)(=O)N2CCN=C2SCc2cccnc2)cc1 | inactive
96 | COc1cc(/C=N/N2C(=O)C3C4C=CC(CC4)C3C2=O)ccc1O (stereo unspecified) | inactive
97 | COc1cccc(/C=N/n2c(-c3cc(C)[nH]n3)n[nH]c2=S)c1OC | inactive
98 | COc1ccc(C2NC(=O)CS2)cc1OC (stereo unspecified) | inactive
99 | Nc1ccc(-c2nc3ccc([N+](=O)[O-])cc3[nH]2)cc1 | inactive
100 | c1ccc2c(-c3csc(-c4ccncc4)n3)c[nH]c2c1 | inactive
101 | Nc1cccc(C(=O)Nc2ccc3nc(-c4cccnc4)[nH]c3c2)c1 | inactive
102 | CC(NC(=O)c1ccccc1)C(=O)N/N=C/c1ccc(O)cc1 (stereo unspecified) | inactive
103 | Oc1c(Cl)cc(Cl)cc1CNc1ccc(Br)cn1 | inactive
104 | CN(C)S(=O)(=O)c1ccc(-c2cn3ccccc3n2)cc1 | inactive

Row | SMILES | AC50
105 | COc1cc(/C=N/n2c(C)n[nH]c2=S)ccc1OCc1ccccc1 | inactive
106 | O=C(NCC(=O)N1CCN(c2ccccc2O)CC1)c1cccs1 | inactive
107 | Cc1c(/C=N\NC(=O)c2ccc(F)cc2)cnn1C | inactive
108 | Cc1ccc(Nc2nc(-c3ccc(O)cc3O)cs2)nc1 | inactive
109 | C=CCn1c(-c2ccc(N)cc2)nc2ccccc21 | inactive
110 | COc1ccc(CNc2cc(C)ccc2C)c(OC)c1OC | inactive
111 | Cc1cc(C)nc(Sc2c(C)nn(-c3ccccc3)c2C)n1 | inactive
112 | COc1cccc(/C=N/NC(=O)NC2CCCCC2)c1O | inactive
113 | CC(C)c1ccc(NC2CCCN(C(=O)C3=NN(C)C(=O)CC3)C2)cc1 (stereo unspecified) | inactive
114 | ClCc1csc(-c2ccc(Cl)cc2)n1 | inactive
115 | Cc1ccc(NC2CCCN(C(=O)CCc3scnc3C)C2)cc1C (stereo unspecified) | inactive
116 | Cc1nc(SCc2cccnc2)[nH]c(=O)c1C | inactive
117 | CC(=O)N1CCN=C1SCc1cccc(F)c1 | inactive
118 | Oc1ccc(Br)cc1-c1cc(-c2ccco2)[nH]n1 | inactive
119 | CNc1nnc(CSc2nc3ccccc3s2)s1 | inactive
120 | Nc1ccc(-c2nc3cc(N)ccc3o2)cc1 | inactive
121 | Cc1ccc(C2C(C#N)=C(N)Oc3cc(N)ccc32)cc1 (stereo unspecified) | inactive
122 | COc1ccc(NCC(=O)N/N=C/C2CCCCC2)cc1 | inactive
123 | O=c1ccsn1Cc1ccccc1 | inactive
124 | COc1cc(/C=N/NC(=O)c2cccc(NC(=O)c3ccccc3)c2)ccc1O | inactive
125 | CN(CCCNC(=O)c1cccc(N2CCCC2=O)c1)c1ccccc1 | inactive
126 | N#CCC(=O)Nc1ccc(C(=O)NCc2cccc(Cl)c2)cc1 | inactive

Source: PubChem BioAssay AID540356 (Broad Institute, 2011)
